In all, about 200,000 compounds went through this assay and about 5,100 (2.5%) were called active.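 How the source made its calls: active means activation above the screen-wide mean activation plus 3 SD (cut at about 130% in these data); inactive means the rest.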 The full list was thinned out, with actives kept by preference.
Assay: STAT1 signaling activators, primary screen, cell-based, HTS, luciferase reporter (AID 932);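 further: raw ratio to IFN-gamma control signal so 100% means no change and 0% no light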
Conditions: NIH 3T3 STAT1-luciferase reporter, IFN-gamma, luminescence; at 5.5 µM; hits give high values; 100% = IFN-gamma alone, no compound

Activation (% of control), inactive:
COc1ccc(/C=C/C(=O)N2CCCC2)cc1OC 84.7%
Cc1cc(C)nc(N/N=C/c2c(C)oc3ccccc23)n1 98.5%
O=C(Nc1ccc(C(=O)O)cc1)/C(=C/c1ccc([N+](=O)[O-])cc1)NC(=O)c1ccccc1 94.6%
O=C(Nc1nnc(CCc2ccccc2)s1)C1CCCO1 (configuration not stated) 109%
CC1COc2ccccc2N1C(=O)c1cccnc1Cl (configuration not stated) 98.3%
CCOC(=O)c1sc(NC(=O)c2ccncc2)nc1C 109%
CCCCN1C(=O)CCC(C(=O)O)C1c1ccc(OC)cc1 (configuration not stated) 107%
Cc1ccc2nc(SCc3cn4c(C)cc(C)nc4n3)[nH]c2c1 96.4%
CC(=O)Nc1ccc(S(=O)(=O)Oc2ccc(/C=N/N=C3/NC(=O)C(CC(=O)O)S3)cc2)cc1 (configuration not stated) 97.8%
COc1ccc(N2CCN(C(=S)Nc3ccc(S(N)(=O)=O)cc3)CC2)cc1 89.8%
Cc1ccnc(N2CCCC(C(=O)Nc3cc(F)ccc3C)C2)n1 (configuration not stated) 104%
Cc1ccc(-c2nn(-c3ccccc3)cc2C(=O)Nc2cccc(S(=O)(=O)N3CCOCC3)c2)cc1 102%
COc1ccccc1Cn1c(C)nnc1-c1cnn(C)c1N 93.2%
Cc1ccc(-n2nc(C)c(/C=N/NC(=O)c3cccs3)c2Cl)cc1 106%
CN(C)c1ccc(/C=N/Nc2cc(N3CCOCC3)nc(N3CCOCC3)n2)cc1 104%
CCOC(=O)c1cnc2[nH]c3ccccc3n2c1=O 104%
COC(=O)[C@H]1Cc2cnoc2C[C@]1(C)C(=O)O 106%
C/C(CC(=O)Nc1ccc(C)cc1C)=N\NC(=O)C(C)C 102%
COc1ccc(Nc2nc(Cl)nc(NCc3ccco3)n2)cc1 104%
CC(C)Cc1cc(C(=O)Nc2cc(Br)ccc2O)no1 101%
Cc1c(C(=O)Nc2cccc(-c3nnc4n3CCCCC4)c2)oc2ccccc12 104%

Activation (% of control), active:
CCOc1ccc2nc(C(=O)N3CCCC(C)C3)sc2c1 (configuration not stated) 153%
O=C(CSc1nc2ccccc2[nH]1)c1cccs1 136%
CN(C)CCN=c1cc(-c2ccccc2)oc2ccc(Cl)cc12 148%
Oc1oc(-c2ccccc2Br)nc1/C=N/c1ccccn1 131%
COc1cccc(/C=C/C(=O)Nc2ccc3c(c2)OCCO3)c1 129%
CCOC(=O)c1ccc2c(c1)nc(C)n2CC 130%

Source: PubChem BioAssay AID932 (The Scripps Research Institute Molecular Screening Center, 2007)
